# Source: PubChem BioAssay
# Calls of active or inactive are those of the source. Unless noted, the rule behind the calls is not given here.
# How the values were obtained:
# [1] = HepG2 liver cancer cell viability effects, profiling panel, resazurin fluorescence, 24 h, PK04 Diversity Set (AID 1172); details: higher = more signal
# [2] = basal S. cerevisiae growth modulation, no modifier, primary screen, OD600, strain BY4716, 24 h, basal condition (AID 1173); details: OD600, 24 h, higher = more signal, called active from +8 up or from −8 down
# [3] = MM1S myeloma cell viability, profiling panel, resazurin fluorescence, basal, 24 h, PK04 Diversity Set (AID 1174); details: higher = more signal, called active from +8 up or from −8 down;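 note: MM1S multiple myeloma cell line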
# [4] = target: Dihydroorotate dehydrogenase (quinone), mitochondrial (Plasmodium falciparum (isolate 3D7)) (UniProt Q08210); experiment: PfDHODH enzyme inhibitors, primary screen, biochemical, C-terminal His tag, absorbance 600 nm (AID 1175); details: DCIP absorbance 600 nm, higher = more signal, called active from +8 up or from −8 down;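 note: recombinant parasite enzyme with a five histidine tag at its C terminus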
# [5] = P. aeruginosa biofilm formation inhibitors, primary screen, strain PAO1, LB-PBS medium, absorbance 600 nm (AID 1176); details: P. aeruginosa PAO1 growth/biofilm, A600, 12 h; higher = more signal
# [6] = S. cerevisiae RM11-1a growth modifiers, primary screen, strain RM11-1a, OD600, basal, 24 h (AID 1177); details: OD600, 24 h, higher = more signal, called active from +8 up or from −8 down;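 note: cultures grown under basal conditions with no added stressor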
# [7] = E. coli acrAB mutant growth effects, primary screen, E. coli filamentation inducers, strain DRC39, OD650, 24 h (AID 1178); details: higher = more signal, called active from +8 up or from −8 down;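 note: growth measured as culture turbidity by optical density at 650 nm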
# [8] = E. coli acrAB mutant growth effects, primary screen, E. coli filamentation inducers, strain DRC39, OD650, 48 h (AID 1179);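 note: screen aims at cell division blockers that make cells filament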; details: E. coli DRC39 delta-acrAB growth, higher = more signal, called active from +8 up or from −8 down
# [9] = RPMI8226 myeloma cell viability, profiling panel, resazurin fluorescence, basal, 24 h, PK04 Diversity Set (AID 1180); details: higher = more signal;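 note: RPMI8826 multiple myeloma cell line at 5000 cells per well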
# [10] = target: E3 ubiquitin-protein ligase XIAP (Homo sapiens) (UniProt P98170); experiment: XIAP binders, primary screen, biophysical, small-molecule microarray, fluorescence 635 nm (AID 1181); details: small-molecule microarray binding, higher = more signal;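 note: score merges 667 nm emission and signal to noise over triplicate slides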
# [11] = tested on: XIP peptide (Xip251-270) binding; experiment: small-molecule binders of XIP peptide, primary screen, biochemical, small-molecule microarray, fluorescence 635/667 nm, 0.1 µg/mL protein (AID 1182); details: fluorescent protein binding, 635 nm, higher = more signal, called active from +8 up or from −8 down
# XIP peptide (Xip251-270) = experiment: small-molecule binders of XIP peptide, primary screen, biochemical, small-molecule microarray, fluorescence 635/667 nm, 0.5 µg/mL protein (AID 1183); details: small-molecule microarray binding, fluorescence 635 nm; higher = more signal
# [12] = Plasmodium falciparum growth inhibition, primary screen, strain 3D7, DAPI fluorescence, 100 nL (AID 1184);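 note: parasites grown inside human red blood cells in medium with human serum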; details: P. falciparum 3D7 growth, 3 d, higher = more signal
# [13] = target: Homeobox protein Hox-A13 (Mus musculus) (UniProt Q62424); experiment: inhibitors of HoxA13-DNA binding, primary screen, biochemical, fluorescence polarization, labeled oligonucleotide (AID 1185); details: 15 min, higher = more signal, called active from +8 up or from −8 down
# [14] = inhibitors of hydroxyurea-induced Chk1 phosphorylation, primary screen, imaging, HeLa, phospho-Chk1 antibody, percent positive cells (AID 1186); details: hydroxyurea-induced phospho-Chk1 immunofluorescence imaging, higher = more signal
# [15] = inhibitors of hydroxyurea-induced Chk1 phosphorylation, primary screen, imaging, HeLa, phospho-Chk1 nuclear intensity (AID 1187); details: hydroxyurea-induced phospho-Chk1 immunofluorescence imaging, higher = more signal
# Sequence of Homeobox protein Hox-A13 (Mus musculus) (Q62424 whole entry, looked up): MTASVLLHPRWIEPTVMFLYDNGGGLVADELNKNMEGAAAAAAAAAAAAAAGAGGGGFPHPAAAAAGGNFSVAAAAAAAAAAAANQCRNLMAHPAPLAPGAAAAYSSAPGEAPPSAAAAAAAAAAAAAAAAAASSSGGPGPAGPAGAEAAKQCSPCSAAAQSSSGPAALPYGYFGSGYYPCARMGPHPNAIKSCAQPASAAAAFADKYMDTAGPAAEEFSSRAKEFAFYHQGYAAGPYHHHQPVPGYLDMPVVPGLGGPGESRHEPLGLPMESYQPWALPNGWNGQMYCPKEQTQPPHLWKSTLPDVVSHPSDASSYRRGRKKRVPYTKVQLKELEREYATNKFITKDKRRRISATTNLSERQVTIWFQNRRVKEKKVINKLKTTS
# Sequence of Dihydroorotate dehydrogenase (quinone), mitochondrial (Plasmodium falciparum (isolate 3D7)) (Q08210 whole entry, looked up): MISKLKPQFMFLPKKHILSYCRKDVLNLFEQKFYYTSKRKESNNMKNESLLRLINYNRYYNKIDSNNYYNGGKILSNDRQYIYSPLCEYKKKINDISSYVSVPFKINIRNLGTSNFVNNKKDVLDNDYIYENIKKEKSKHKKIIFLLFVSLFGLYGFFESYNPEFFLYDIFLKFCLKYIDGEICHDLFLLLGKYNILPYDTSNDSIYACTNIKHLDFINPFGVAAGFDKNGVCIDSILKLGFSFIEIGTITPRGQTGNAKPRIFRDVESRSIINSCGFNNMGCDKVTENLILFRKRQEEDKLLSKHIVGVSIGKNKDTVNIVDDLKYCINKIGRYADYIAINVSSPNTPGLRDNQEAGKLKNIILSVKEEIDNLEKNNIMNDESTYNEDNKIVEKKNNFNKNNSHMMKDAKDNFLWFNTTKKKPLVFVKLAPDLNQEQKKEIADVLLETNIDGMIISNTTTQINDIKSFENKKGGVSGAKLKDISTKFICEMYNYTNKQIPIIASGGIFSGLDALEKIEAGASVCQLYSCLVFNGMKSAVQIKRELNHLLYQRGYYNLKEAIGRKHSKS
# Sequence of E3 ubiquitin-protein ligase XIAP (Homo sapiens) (P98170 whole entry, looked up): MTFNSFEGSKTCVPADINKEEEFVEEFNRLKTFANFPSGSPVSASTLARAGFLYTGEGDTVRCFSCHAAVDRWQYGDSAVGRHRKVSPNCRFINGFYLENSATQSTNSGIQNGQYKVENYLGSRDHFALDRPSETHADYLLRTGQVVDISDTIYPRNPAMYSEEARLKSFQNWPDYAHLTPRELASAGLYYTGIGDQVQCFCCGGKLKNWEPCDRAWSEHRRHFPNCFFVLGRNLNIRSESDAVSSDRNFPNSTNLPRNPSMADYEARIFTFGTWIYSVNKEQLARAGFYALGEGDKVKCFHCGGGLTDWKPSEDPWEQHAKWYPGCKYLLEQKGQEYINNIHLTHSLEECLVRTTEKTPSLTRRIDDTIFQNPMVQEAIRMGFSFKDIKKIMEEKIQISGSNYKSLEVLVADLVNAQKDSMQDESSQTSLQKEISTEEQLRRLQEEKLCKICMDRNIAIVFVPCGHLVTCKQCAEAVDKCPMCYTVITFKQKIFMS
SMILES,z-score [1],z-score [2],z-score [3],composite z-score [4],z-score [5],z-score [6],z-score [7],z-score [8],z-score [9],composite z-score [10],composite z-score [11],composite z-score (XIP peptide (Xip251-270)),z-score [12],z-score [13],z-score [14],z-score [15]
CC(=O)NCCCC[C@@H]1NC(=O)[C@H]2C[C@@H](C(=O)NCCCCCNC(=O)CS)[C@@H](c3ccc(O)cc3)N2C1=O,-0.0321,1.14 (inactive),0.0985 (inactive),0.452 (inactive),0.395 (inactive),0.949 (inactive),-0.553 (inactive),-0.574 (inactive),-0.213,0.0503,0.184 (inactive),0.805,0.147,-3.02 (inactive),0.0401 (inactive),0.176 (inactive)
[N-]=[N+]=NCc1ccccc1[C@@H]1OC(c2ccc(OCCCO)cc2)=N[C@]1(CCS(=O)(=O)c1ccccc1)C(=O)N1CCOCC1,-0.0512,-0.26 (inactive),0.543 (inactive),-4.67 (inactive),0.19 (inactive),0.821 (inactive),2.84 (inactive),0.753 (inactive),1.05,0.0512,1.06 (inactive),0.712,-2.36,-1.69 (inactive),-0.535 (inactive),-0.137 (inactive)
COCCCNC(=O)[C@@H]1c2ccccc2C(=O)N(Cc2ccccc2OC)[C@H]1c1ccc(CO)cc1,1.13,-0.993 (inactive),1.71 (inactive),0.253 (inactive),1.23 (inactive),-0.839 (inactive),0.342 (inactive),0.261 (inactive),1.14,0.0472,0.694 (inactive),-0.0218,-1.99,-2.85 (inactive),-0.481 (inactive),-0.576 (inactive)
CC(C)[C@@H](C(=O)O)n1cc(C2(O)CCCCC2)nn1,0.853,-1.45 (inactive),0.979 (inactive),-0.549 (inactive),0.313 (inactive),-0.513 (inactive),0.738 (inactive),-0.195 (inactive),0.354,0.0077,0.142 (inactive),0.297,0.564,-0.619 (inactive),-0.3 (inactive),-0.12 (inactive)
[N-]=[N+]=Nc1ccccc1[C@H]1OC(c2ccc(OCCCO)cc2)=N[C@@]1(Cc1ccccc1)C(=O)N1CCOCC1,-1.28,-1.33 (inactive),-2.81 (inactive),0.396 (inactive),0.948 (inactive),0.711 (inactive),0.226 (inactive),-0.927 (inactive),-4.56,-0.0917,2.73 (inactive),0.816,-2.19,-3.84 (inactive),-0.0747 (inactive),0.0969 (inactive)
C[N+](C)(C)CCCC[C@@H]1NC(=O)[C@@H]2C[C@H](C(=O)NCCCCCN)[C@H](c3ccc(O)cc3)N2C1=O,0.236,-0.812 (inactive),0.883 (inactive),-2.28 (inactive),1.11 (inactive),-3.02 (inactive),1.08 (inactive),1.48 (inactive),0.555,0.346,0.941 (inactive),0.831,0.117,-0.32 (inactive),-0.661 (inactive),-0.154 (inactive)
O=C(CS)NCCCCCNC(=O)[C@@H]1C[C@@H]2C(=O)NCC(=O)N2[C@@H]1c1cccc(OCCO)c1,-0.28,-1.01 (inactive),0.648 (inactive),-0.61 (inactive),0.752 (inactive),-2.63 (inactive),1.95 (inactive),2.01 (inactive),0.847,-0.103,1.96 (inactive),0.343,0.082,-3.25 (inactive),-0.128 (inactive),0.361 (inactive)
C[C@H]1C2[C@H](Cc3ccccc3)NC(=O)[C@]23C(=O)NCC(=O)N2CCC[C@H]2C(=O)NC/C=C/CCC/C=C/C3[C@@H]2O[C@]12C (some centres undefined),-1.11,-1.17 (inactive),-0.111 (inactive),-0.0305 (inactive),-0.578 (inactive),-0.0879 (inactive),1.2 (inactive),0.601 (inactive),0.277,-0.152,-0.416 (inactive),-0.56,-1.48,-3.96 (inactive),0.0614 (inactive),0.0823 (inactive)
COc1cc(CO)cc(I)c1O[C@H]1C=C(C(=O)NCCO)C[C@@H](N(C(=O)c2cc3ccccc3oc2=O)C2CCCCCC2)[C@@H]1O,-0.163,-1.66 (inactive),1.11 (inactive),-0.346 (inactive),-0.377 (inactive),-0.0819 (inactive),2.12 (inactive),0.435 (inactive),-0.335,-0.154,-0.207 (inactive),0.466,-1.8,-7.6 (inactive),0.21 (inactive),0.722 (inactive)
